Data reported in PubChem BioAssay.
Calls of active or inactive are those of the source.

Experiments:
[1] = E. coli DRC41 culture turbidity changes, primary screen, E. coli filamentation inducer project, strain DRC41, OD650, 48 h (AID 1152);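 further: E. coli MC1000 strain DRC41 lacking acrAB efflux pump and sulA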; settings: E. coli DRC41 (acrAB sulA), higher = more signal, called active from +8 up or from −8 down
[2] = small-molecule binders of probe aLefty1, primary screen, biochemical, small-molecule microarray, 635/667 nm fluorescence (AID 1153); settings: higher = more signal;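 further: score merges spot fluorescence with signal-to-noise ratio from the scanned slide images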
[3] = PSAC antagonists in infected red cells, primary screen, cell-based, P. falciparum Indochina, OD700, 1 h (AID 1154); settings: P. falciparum Indochina infected RBC osmotic lysis, higher = more signal, called active from +8 up or from −8 down
[4] = PSAC antagonists in infected red cells, primary screen, cell-based, P. falciparum Indochina, OD700, 2 h (AID 1155);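 further: lysis reports solute entry through the parasite surface anion channel PSAC; channel blockers reduce lysis of infected cells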; settings: P. falciparum Indochina infected erythrocytes, osmotic lysis OD700; higher = more signal, called active from +8 up or from −8 down
[5] = osmotic lysis modulators in infected erythrocytes, primary screen, PSAC antagonist project, cell-based, P. falciparum Indochina, OD700, 3 h (AID 1156); settings: higher = more signal, called active from +8 up or from −8 down
[6] = PSAC antagonists in infected red cells, primary screen, cell-based, P. falciparum Indochina, OD700, 18 h (AID 1157); settings: P. falciparum Indochina infected erythrocytes, osmotic lysis OD700, 18 h; higher = more signal, called active from +8 up or from −8 down
[7] = modulators of S6 phosphorylation in cells, primary screen, cell-based, A549, cytoblot, luminescence, serum-stimulated (AID 1158); settings: A549 phospho-S6 cytoblot, 5 h, higher = more signal;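 further: serum-stimulated A549 lung adenocarcinoma cells; signal is phosphorylated S6 detected by cytoblot immunostaining with HRP secondary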
[8] = biological target: NADPH oxidase 2 (Homo sapiens) (UniProt P04839); assay: NOX2-dependent H2O2 signal modulators, primary screen, NOX inhibitor project, cell-based, HEK293-NOX2, PMA-stimulated, Amplex Red fluorescence (AID 1159); settings: 45 min, higher = more signal, called active from +8 up or from −8 down; further: test concentration not given here
Sequence of NADPH oxidase 2 (Homo sapiens) (P04839 whole entry, looked up): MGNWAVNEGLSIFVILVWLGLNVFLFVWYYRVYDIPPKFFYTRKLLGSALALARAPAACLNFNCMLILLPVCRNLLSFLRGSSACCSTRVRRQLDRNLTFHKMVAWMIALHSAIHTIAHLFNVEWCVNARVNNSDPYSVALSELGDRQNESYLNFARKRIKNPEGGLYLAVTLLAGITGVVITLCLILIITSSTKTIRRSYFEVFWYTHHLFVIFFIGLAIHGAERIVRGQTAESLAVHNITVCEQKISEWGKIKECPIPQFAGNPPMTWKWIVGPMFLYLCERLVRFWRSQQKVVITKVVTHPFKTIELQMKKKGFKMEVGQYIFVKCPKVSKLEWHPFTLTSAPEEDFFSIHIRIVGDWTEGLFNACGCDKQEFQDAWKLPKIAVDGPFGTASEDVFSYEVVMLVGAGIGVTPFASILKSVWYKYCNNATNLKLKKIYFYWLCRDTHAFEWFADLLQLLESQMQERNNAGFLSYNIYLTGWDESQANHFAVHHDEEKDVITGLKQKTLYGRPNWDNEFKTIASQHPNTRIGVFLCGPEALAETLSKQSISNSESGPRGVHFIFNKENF

[9] = biological target: NADPH oxidase 4 (Homo sapiens) (UniProt Q9NPH5); assay: NOX4-dependent H2O2 signal modulators, primary screen, NOX inhibitor project, cell-based, HEK293-NOX4, tetracycline-induced, Amplex Red fluorescence (AID 1160); settings: 45 min, higher = more signal, called active from +8 up or from −8 down
Sequence of NADPH oxidase 4 (Homo sapiens) (Q9NPH5 whole entry, looked up): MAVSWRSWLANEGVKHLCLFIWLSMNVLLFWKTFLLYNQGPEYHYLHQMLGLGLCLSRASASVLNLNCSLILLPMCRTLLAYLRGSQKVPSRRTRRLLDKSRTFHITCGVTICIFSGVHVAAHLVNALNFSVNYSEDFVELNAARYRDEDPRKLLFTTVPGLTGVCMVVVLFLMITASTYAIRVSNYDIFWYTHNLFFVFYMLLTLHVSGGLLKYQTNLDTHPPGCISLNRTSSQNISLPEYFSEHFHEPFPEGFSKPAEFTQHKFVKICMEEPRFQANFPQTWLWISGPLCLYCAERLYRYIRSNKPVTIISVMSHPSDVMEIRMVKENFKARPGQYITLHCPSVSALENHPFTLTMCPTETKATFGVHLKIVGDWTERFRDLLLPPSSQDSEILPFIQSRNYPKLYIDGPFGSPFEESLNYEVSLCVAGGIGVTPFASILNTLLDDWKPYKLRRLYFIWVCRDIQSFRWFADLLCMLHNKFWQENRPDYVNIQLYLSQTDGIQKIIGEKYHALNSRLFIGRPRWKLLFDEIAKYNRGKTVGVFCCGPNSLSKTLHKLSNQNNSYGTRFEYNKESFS

[10] = biological target: NADPH oxidase 5 (Homo sapiens) (UniProt Q96PH1); assay: NOX5-dependent H2O2 signal modulators, primary screen, NOX inhibitor project, cell-based, HEK293-NOX5, Amplex Red fluorescence (AID 1161); settings: HEK293-NOX5, ionomycin, 45 min, higher = more signal
Sequence of NADPH oxidase 5 (Homo sapiens) (Q96PH1 whole entry, looked up): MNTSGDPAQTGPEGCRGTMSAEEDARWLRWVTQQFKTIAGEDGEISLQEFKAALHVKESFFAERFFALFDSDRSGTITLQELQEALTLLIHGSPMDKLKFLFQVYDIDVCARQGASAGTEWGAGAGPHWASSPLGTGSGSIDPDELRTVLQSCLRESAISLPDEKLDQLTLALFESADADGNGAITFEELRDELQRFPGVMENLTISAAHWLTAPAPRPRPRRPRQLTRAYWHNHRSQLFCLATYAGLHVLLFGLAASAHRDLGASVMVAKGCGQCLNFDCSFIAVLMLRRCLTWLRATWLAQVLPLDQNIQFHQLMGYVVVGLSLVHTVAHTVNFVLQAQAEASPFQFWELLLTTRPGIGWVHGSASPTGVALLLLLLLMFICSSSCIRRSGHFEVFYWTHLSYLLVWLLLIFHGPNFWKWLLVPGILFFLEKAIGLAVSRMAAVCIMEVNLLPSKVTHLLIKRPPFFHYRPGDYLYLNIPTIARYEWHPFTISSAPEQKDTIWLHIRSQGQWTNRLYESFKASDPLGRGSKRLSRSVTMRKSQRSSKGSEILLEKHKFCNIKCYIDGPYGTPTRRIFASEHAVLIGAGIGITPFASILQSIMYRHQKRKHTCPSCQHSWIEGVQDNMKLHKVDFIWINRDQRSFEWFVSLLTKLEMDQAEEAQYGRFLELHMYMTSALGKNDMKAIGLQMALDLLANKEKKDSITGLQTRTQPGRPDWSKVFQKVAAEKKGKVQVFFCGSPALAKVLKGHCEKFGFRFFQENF

[11] = A549 cell viability effects, profiling panel, calcein-AM fluorescence, 48 h, basal (AID 1162); settings: higher = more signal; further: test concentration not given here
[12] = adipocyte viability effects, profiling panel, cell-based, 3T3-L1 adipocytes, calcein-AM fluorescence, 48 h, basal (AID 1163); settings: 3T3-L1 adipocytes viability, higher = more signal; further: test concentration not given here
[13] = HepG2 cell viability effects, profiling panel, calcein-AM fluorescence, 48 h, basal (AID 1164); settings: higher = more signal; further: test concentration not given here
[14] = MM1S cell viability effects, profiling panel, calcein-AM fluorescence, 48 h, basal (AID 1165); settings: higher = more signal;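 further: viability of MM1S multiple myeloma cells under basal unstimulated conditions; test concentration not given here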
[15] = basal RPMI8226 viability, no added stimulus, profiling panel, cell-based, calcein-AM fluorescence, 48 h, PK04 Diversity Set (AID 1166); settings: RPMI8226 myeloma viability, higher = more signal;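 further: cells grown under basal conditions without added stimulus; test concentration not given here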
[16] = basal HepG2 mitochondrial membrane potential changes, profiling panel, cell-based, JC-1 fluorescence, 24 h, 100 nL compound (AID 1167); settings: higher = more signal; further: test concentration not given here
[17] = basal 3T3-L1 adipocyte mitochondrial potential changes, profiling panel, cell-based, JC-1 fluorescence, 3T3-L1 adipocytes, 24 h, 100 nL compound (AID 1168); settings: JC-1 mitochondrial fluorescence, higher = more signal, called active from +8 up or from −8 down; further: test concentration not given here
[18] = basal RPMI8226 mitochondrial membrane potential changes, profiling panel, cell-based, JC-1 fluorescence, 24 h, 100 nL compound (AID 1169); settings: RPMI8226 myeloma, JC-1 mitochondrial potential fluorescence, higher = more signal; further: test concentration not given here
[19] = basal MM1S mitochondrial membrane potential changes, profiling panel, cell-based, JC-1 fluorescence, 24 h, 100 nL compound (AID 1170); settings: higher = more signal; further: test concentration not given here
[20] = A549 lung cancer cell viability effects, profiling panel, resazurin fluorescence, 24 h, PK04 Diversity Set (AID 1171); settings: higher = more signal, called active from +8 up or from −8 down; further: test concentration not given here

| SMILES | z-score [1] | composite z-score [2] | z-score [3] | z-score [4] | z-score [5] | z-score [6] | z-score [7] | z-score [8] | z-score [9] | z-score [10] | z-score [11] | z-score [12] | z-score [13] | z-score [14] | z-score [15] | z-score [16] | z-score [17] | z-score [18] | z-score [19] | z-score [20] |
| --- | --- | --- | --- | --- | --- | --- | --- | --- | --- | --- | --- | --- | --- | --- | --- | --- | --- | --- | --- | --- |
| Cc1ccc(F)cc1S(=O)(=O)N[C@@H]1CCN(Cc2ccc(-c3ccccc3)cc2)C1 | -19.4 (active) | 0.121 | 13 (active) | 2.34 (inactive) | 0.349 (inactive) | 1.41 (inactive) | -0.275 | 0.335 (inactive) | -1.62 (inactive) | -1.57 | -1.8 | -1.3 | -4.73 | -3.15 | -4.09 | -1.82 | -0.516 (inactive) | -0.69 | -2.99 | -0.464 (inactive) |
| CCCCC(O)C1C=CC2C(=O)N(C3CCCCC3)C(=O)C2N1Nc1ccc(OC)cc1 (stereo not given) | -0.436 (inactive) | 0.366 | 3 (inactive) | 1.24 (inactive) | 0.517 (inactive) | 0.684 (inactive) | -0.62 | -0.937 (inactive) | -2.06 (inactive) | -1.43 | -0.875 | 0.325 | -0.572 | 0.0802 | -1.22 | -0.307 | -0.109 (inactive) | -0.111 | 0.024 | 0.112 (inactive) |
| CC(=O)Nc1cc(Br)ccc1C(=O)O | -0.657 (inactive) | 0.0494 | 0.552 (inactive) | 0.501 (inactive) | -0.904 (inactive) | 0.305 (inactive) | -0.107 | 0.385 (inactive) | -0.128 (inactive) | -0.269 | 0.665 | 0.747 | 0.332 | -0.906 | -0.178 | -0.598 | -0.672 (inactive) | -0.685 | 1.05 | -0.243 (inactive) |
| CC(=O)NCCCC[C@@H]1NC(=O)[C@@H]2C[C@H](C(=O)NCCCCN(C)C)[C@H](c3ccc(O)cc3)N2C1=O | 1.62 (inactive) | -0.29 | 0.453 (inactive) | -0.233 (inactive) | 1.13 (inactive) | 0.153 (inactive) | -0.051 | 0.0273 (inactive) | 0.192 (inactive) | 0.546 | 1.42 | -0.582 | 0.374 | 0.213 | 0.93 | 0.709 | 1.05 (inactive) | -0.293 | -0.504 | 0.854 (inactive) |
| C=CC[C@@]1(C(=O)NCC(O)CO)N=C(c2ccc(OCCCO)cc2)O[C@@H]1c1ccccc1N=[N+]=[N-] (stereo not given in full) | 1 (inactive) | 0.18 | 34.8 (active) | 27.8 (active) | 3.23 (inactive) | 6.75 (inactive) | 1.58 | -2.45 (inactive) | 0.918 (inactive) | -2.74 | -0.112 | 1.37 | -0.805 | -0.494 | -1.14 | 0.582 | -0.343 (inactive) | -0.164 | -1.17 | 0.695 (inactive) |
| COCCOC(=O)N1C(=O)[C@@]2(c3cc(C#CCC(C(=O)OC)C(=O)OC)ccc31)[C@H](C(=O)N1CCN(c3ncccn3)CC1)[C@H]1C(=O)O[C@H](c3ccccc3)[C@H](c3ccccc3)N1[C@@H]2c1ccc(OCCO)cc1 | 3.02 (inactive) | -0.0511 | 17.3 (active) | 3.12 (inactive) | -0.153 (inactive) | 0.857 (inactive) | 2.2 | 1.41 (inactive) | 1.43 (inactive) | 0.897 | 1.68 | 1.02 | 0.674 | 0.65 | 1.21 | -0.656 | 1.86 (inactive) | -0.303 | -1.16 | 0.665 (inactive) |
| O=C1O[C@@H](c2ccccc2)[C@@H](c2ccccc2)N2[C@@H](c3ccccc3OCCO)[C@]3(C(=O)Nc4ccc(C#CC5(O)CCCCCC5)cc43)[C@@H](C(=O)Nc3nc4ccccc4s3)[C@H]12 | -0.478 (inactive) | -0.12 | 3.1 (inactive) | 3.75 (inactive) | 1.96 (inactive) | 1.56 (inactive) | 0.361 | 1.42 (inactive) | 0.501 (inactive) | 1.28 | -1.49 | 0.601 | -3 | -3.22 | -4.17 | -2.67 | 2.71 (inactive) | -0.863 | -1.41 | -1.34 (inactive) |
| CC(C)=CCCC(C)=CC(O)C1C=CC2C(=O)N(c3ccccc3)C(=O)C2N1Nc1ccccc1 (stereo not given) | -1.8 (inactive) | 0.805 | 1.37 (inactive) | 1.4 (inactive) | 1.09 (inactive) | 1.27 (inactive) | -1.29 | -1.26 (inactive) | -4.03 (inactive) | -2.54 | -0.846 | -1.34 | -0.731 | -1.77 | -1.02 | -2 | 0.224 (inactive) | -0.222 | -0.236 | -0.518 (inactive) |
| C=CC[C@]1(C(=O)N2CCOCC2)N=C(c2ccc(OCCCO)cc2)O[C@H]1c1ccccc1 | 0.104 (inactive) | 0.302 | 11.3 (active) | 1.09 (inactive) | 0.492 (inactive) | 0.471 (inactive) | -0.0044 | -1.59 (inactive) | 0.486 (inactive) | -0.921 | -0.211 | 0.117 | -0.539 | -1.11 | -2.07 | -0.0158 | -0.0689 (inactive) | -0.326 | -0.577 | 1.39 (inactive) |
